Hit rate of the full screen: of about 5,500 compounds, about 2,000 (36%) were called active. Not shown: some 18% with an inconclusive outcome. Rule as the data show it: active = normalized growth mostly below about 0.91 (no sharp cut-off); inconclusive = no clear call, values can overlap the other calls; inactive = mostly above about 0.92. The list shows a part of the results.
Assay: chemical genetic growth profiling, strain panel (AID 1159580);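 also: tested at 20 µM; growth read once vehicle control cultures reached saturation at 30 °C; 1 = growth at the plate median or of vehicle wells; lower values mean less growth of the strain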
Conditions: growth OD

Measured: normalized growth

COc1c(O)cccc1O
inactive: S. cerevisiae deletion strains, locus YJL187C, strain SWE1, active compounds read low 1.02 | S. cerevisiae deletion strains, locus YJR043C, strain POL32, active compounds read low 1.03 | S. cerevisiae deletion strains, locus YJR066W, strain TOR1, active compounds read low 0.977 | S. cerevisiae deletion strains, locus YJR075W, strain HOC1, active compounds read low 1.02 | S. cerevisiae deletion strains, locus YKL009W, strain mrt4, active compounds read low 1.05 | S. cerevisiae deletion strains, locus YKL068W, active compounds read low 0.99 | S. cerevisiae deletion strains, locus YKL085W, strain MDH1 (second series), active compounds read low 1.01 | S. cerevisiae deletion strains, locus YKL085W, strain MDH1, active compounds read low 1.01 | S. cerevisiae deletion strains, locus YKL160W, strain elf1, active compounds read low 1.01 | S. cerevisiae deletion strains, locus YKR001C, strain vps1, active compounds read low 1.08 | S. cerevisiae deletion strains, locus YKR026C, strain gcn3, active compounds read low 1.02 | S. cerevisiae deletion strains, locus YKR091W, strain srl3, active compounds read low 1.02 | S. cerevisiae deletion strains, locus YLL001W, strain dnm1, active compounds read low 1.03 | S. cerevisiae deletion strains, locus YLL026W, active compounds read low 1.02 | S. cerevisiae deletion strains, locus YLL041C, strain sdh2, active compounds read low 1.02 | S. cerevisiae deletion strains, locus YLR027C, strain aat2, active compounds read low 1.01 | S. cerevisiae deletion strains, locus YLR039C, strain RIC1, active compounds read low 1.11 | S. cerevisiae deletion strains, locus YLR058C, strain SHM2, active compounds read low 1.03 | S. cerevisiae deletion strains, locus YLR102C, strain apc9, active compounds read low 1 | S. cerevisiae deletion strains, locus YLR113W, strain HOG1, active compounds read low 1.04 | S. cerevisiae deletion strains, locus YLR221C, strain rsa3, active compounds read low 1.03 | S. cerevisiae deletion strains, locus YLR258W, strain gsy2, active compounds read low 1.02 | S. cerevisiae deletion strains, locus YLR262C, strain YPT6 (second series), active compounds read low 1.03 | S. cerevisiae deletion strains, locus YLR268W, strain sec22, active compounds read low 1.05 | S. cerevisiae deletion strains, locus YLR320W, strain mms22, active compounds read low 1.04 | S. cerevisiae deletion strains, locus YLR330W, strain CHS5, active compounds read low 1.01 | S. cerevisiae deletion strains, locus YLR342W, strain FKS1, active compounds read low 1.03 | S. cerevisiae deletion strains, locus YLR357W, strain rsc2, active compounds read low 1.03 | S. cerevisiae deletion strains, locus YLR370C, strain arc18, active compounds read low 1.02 | S. cerevisiae deletion strains, locus YLR371W, strain rom2, active compounds read low 1.03 | S. cerevisiae deletion strains, locus YLR384C, strain iki3, active compounds read low 1.01 | S. cerevisiae deletion strains, locus YLR418C, strain cdc73, active compounds read low 1.1 | S. cerevisiae deletion strains, locus YML016C, strain PPZ1, active compounds read low 1.01 | S. cerevisiae deletion strains, locus YML032C, strain rad52, active compounds read low 1.01 | S. cerevisiae deletion strains, locus YML120C, strain ndi1, active compounds read low 1.01 | S. cerevisiae deletion strains, locus YML124C, strain tub3, active compounds read low 1 | S. cerevisiae deletion strains, locus YMR058W, strain fet3, active compounds read low 1.03 | S. cerevisiae deletion strains, locus YMR078C, strain ctf18, active compounds read low 1.02 | S. cerevisiae deletion strains, locus YMR125W, strain sto1, active compounds read low 1.01 | S. cerevisiae deletion strains, locus YMR129W, active compounds read low 1.02 | S. cerevisiae deletion strains, locus YMR205C, strain PFK2, active compounds read low 1.03 | S. cerevisiae deletion strains, locus YMR223W, strain ubp8, active compounds read low 1.03 | S. cerevisiae deletion strains, locus YMR231W, strain pep5, active compounds read low 1 | S. cerevisiae deletion strains, locus YMR307W, strain GAS1, active compounds read low 1.13 | S. cerevisiae deletion strains, locus YNL067W, strain RPL9B, active compounds read low 0.97 | S. cerevisiae deletion strains, locus YNL071W, strain lat1, active compounds read low 1.03 | S. cerevisiae deletion strains, locus YNL153C, strain GIM3, active compounds read low 1.02 | S. cerevisiae deletion strains, locus YNL183C, strain NPR1, active compounds read low 0.984 | S. cerevisiae deletion strains, locus YNL209W, strain ssb2, active compounds read low 1.01 | S. cerevisiae deletion strains, locus YNL233W, strain BNI4, active compounds read low 1.03 | S. cerevisiae deletion strains, locus YNL248C, strain rpa49, active compounds read low 1.04 | S. cerevisiae deletion strains, locus YNL250W, strain rad50, active compounds read low 1.05 | S. cerevisiae deletion strains, locus YNL271C, strain bni1, active compounds read low 1.02 | S. cerevisiae deletion strains, locus YNL298W, strain CLA4, active compounds read low 1.03 | S. cerevisiae deletion strains, locus YNL307C, strain MCK1, active compounds read low 1.01 | S. cerevisiae deletion strains, locus YNL322C, strain KRE1 (second series), active compounds read low 1.02 | S. cerevisiae deletion strains, locus YNL322C, strain KRE1, active compounds read low 0.99 | S. cerevisiae deletion strains, locus YNR049C, strain mso1, active compounds read low 1.02 | S. cerevisiae deletion strains, locus YNR052C, strain pop2, active compounds read low 1.04 | S. cerevisiae deletion strains, locus YOL012C, strain htz1 0.853 | S. cerevisiae deletion strains, locus YOL147C, strain pex11, active compounds read low 0.999 | S. cerevisiae deletion strains, locus YOR001W, strain rrp6, active compounds read low 1.02 | S. cerevisiae deletion strains, locus YOR061W, strain CKA2, active compounds read low 1.01 | S. cerevisiae deletion strains, locus YOR069W, strain VPS5, active compounds read low 0.996 | S. cerevisiae deletion strains, locus YOR070C, strain gyp1, active compounds read low 1.01 | S. cerevisiae deletion strains, locus YOR080W, strain dia2, active compounds read low 1.03 | S. cerevisiae deletion strains, locus YOR083W, strain WHI5, active compounds read low 1.03 | S. cerevisiae deletion strains, locus YOR106W, strain vam3, active compounds read low 1.06 | S. cerevisiae deletion strains, locus YOR136W, strain idh2, active compounds read low 1.02 | S. cerevisiae deletion strains, locus YOR144C, strain elg1, active compounds read low 1.01 | S. cerevisiae deletion strains, locus YOR184W, strain ser1, active compounds read low 1.06 | S. cerevisiae deletion strains, locus YOR231W, strain MKK1, active compounds read low 1.03 | S. cerevisiae deletion strains, locus YOR265W, strain rbl2, active compounds read low 1.01 | S. cerevisiae deletion strains, locus YOR270C, strain vph1, active compounds read low 1.13 | S. cerevisiae deletion strains, locus YOR290C, strain snf2, active compounds read low 1.03 | S. cerevisiae deletion strains, locus YOR316C, strain cot1, active compounds read low 1 | S. cerevisiae deletion strains, locus YPL051W, strain arl3, active compounds read low 0.998 | S. cerevisiae deletion strains, locus YPL078C, strain atp4, active compounds read low 1.03 | S. cerevisiae deletion strains, locus YPL106C, strain sse1, active compounds read low 1.04 | S. cerevisiae deletion strains, locus YPL240C, strain hsp82, active compounds read low 1.02 | S. cerevisiae deletion strains, locus YPL256C, strain CLN2, active compounds read low 1.01 | S. cerevisiae deletion strains, locus YPR119W, strain clb2, active compounds read low 1.01 | S. cerevisiae deletion strains, locus YPR141C, strain kar3, active compounds read low 1.01 | S. cerevisiae deletion strains, locus YPR163C, strain tif3, active compounds read low 1.03 | S. cerevisiae deletion strains, locus YPR167C, strain met16, active compounds read low 1.04 | S. cerevisiae deletion strains, strain wtn01, active compounds read low 1.04 | S. cerevisiae strains, strain wild type, active compounds read low 1

— PubChem BioAssay AID1159580 (chemical genetic matrix, 2015)
